Experimental data: PubChem BioAssay AID1159580 (chemical genetic matrix, 2015)
Hit rate of the full screen: of about 5,500 compounds, about 2,000 (36%) were called active. Inconclusive results (about 18%) are left out. Cut-off read from the data, not from the text of the source: active = normalized growth mostly below about 0.91 (no sharp cut-off); inconclusive = no clear call, values can overlap the other calls; inactive = mostly above about 0.92. The list shows a part of the results.

Test: chemical genetic growth profiling, strain panel (AID 1159580);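 note: tested at 20 µM; growth read once vehicle control cultures reached saturation at 30 °C; 1 = growth at the plate median or of vehicle wells; lower values mean less growth of the strain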
Conditions: S. cerevisiae deletion strains, growth OD

Measured: normalized growth

CCCCCCCCCCC[C@@H](C[C@H]1OC(=O)[C@H]1CCCCCC)OC(=O)[C@@H](CC(C)C)NC=O
inactive: locus YAL013W, strain DEP1, stronger effect = lower value 1.05 | locus YAL021C, strain ccr4, stronger effect = lower value 1.01 | locus YAL026C, strain drs2, stronger effect = lower value 1.05 | locus YAL030W, strain snc1, stronger effect = lower value 1.03 | locus YBL061C, strain skt5, stronger effect = lower value 1.02 | locus YBR009C, strain hhf1, stronger effect = lower value 1.04 | locus YBR021W, strain FUR4, stronger effect = lower value 1.05 | locus YBR023C, strain chs3, stronger effect = lower value 0.994 | locus YBR171W, strain sec66, stronger effect = lower value 1.06 | locus YBR229C, strain ROT2, stronger effect = lower value 1.02 | locus YBR231C, strain swc5, stronger effect = lower value 0.965 | locus YBR279W, strain paf1, stronger effect = lower value 1 | locus YCL011C, strain gbp2, stronger effect = lower value 1.05 | locus YCL016C, strain dcc1, stronger effect = lower value 1.01 | locus YCL029C, strain bik1, stronger effect = lower value 1.03 | locus YCL061C, strain MRC1, stronger effect = lower value 1.05 | locus YCL069W, strain vba3, stronger effect = lower value 1.05 | locus YCR088W, strain abp1, stronger effect = lower value 1.02 | locus YDL005C, strain med2, stronger effect = lower value 1.03 | locus YDL035C, strain GPR1, stronger effect = lower value 1.05 | locus YDL040C, strain nat1, stronger effect = lower value 1 | locus YDL074C, strain BRE1, stronger effect = lower value 1.05 | locus YDL101C, strain DUN1, stronger effect = lower value 1.02 | locus YDL134C, strain PPH21, stronger effect = lower value 1.02 | locus YDL185W, strain tfp1, stronger effect = lower value 0.992 | locus YDL192W, strain arf1, stronger effect = lower value 1.03 | locus YDR001C, strain nth1, stronger effect = lower value 1.05 | locus YDR069C, strain doa4, stronger effect = lower value 1.02 | locus YDR101C, strain arx1, stronger effect = lower value 1.03 | locus YDR137W, strain rgp1, stronger effect = lower value 0.978 | locus YDR150W, strain NUM1, stronger effect = lower value 1.06 | locus YDR159W, strain sac3, stronger effect = lower value 1.01 | locus YDR162C, strain NBP2, stronger effect = lower value 1.02 | locus YDR195W, strain ref2 1.02 | locus YDR297W, strain sur2, stronger effect = lower value 1.04 | locus YDR318W, strain mcm21, stronger effect = lower value 1.01 | locus YDR334W, strain swr1, stronger effect = lower value 1.03 | locus YDR335W, strain msn5, stronger effect = lower value 1.05 | locus YDR388W, stronger effect = lower value 1.02 | locus YDR392W, strain spt3, stronger effect = lower value 1.1 | locus YDR502C, strain sam2, stronger effect = lower value 1.03 | locus YEL003W, strain gim4, stronger effect = lower value 1.02 | locus YEL037C, strain rad23, stronger effect = lower value 1.06 | locus YEL061C, strain CIN8 (second series), stronger effect = lower value 1.04 | locus YEL061C, strain CIN8, stronger effect = lower value 1.01 | locus YER015W, strain faa2, stronger effect = lower value 1.02 | locus YER016W, strain bim1, stronger effect = lower value 1.01 | locus YER110C, stronger effect = lower value 1.02 | locus YER111C, strain swi4, stronger effect = lower value 1.06 | locus YER155C, strain BEM2 (second series), stronger effect = lower value 1.07 | locus YER155C, strain BEM2, stronger effect = lower value 1.03 | locus YER167W, strain BCK2, stronger effect = lower value 1.02 | locus YFR010W, strain ubp6, stronger effect = lower value 1.05 | locus YGL078C, strain dbp3, stronger effect = lower value 1.03 | locus YGL086W, strain mad1, stronger effect = lower value 1.01 | locus YGL167C, strain pmr1, stronger effect = lower value 0.994 | locus YGL173C, strain kem1, stronger effect = lower value 1.04 | locus YGL227W, strain vid30, stronger effect = lower value 1.02 | locus YGL240W, strain doc1, stronger effect = lower value 1.06 | locus YGL248W, strain PDE1, stronger effect = lower value 1.03 | locus YGL253W, strain hxk2, stronger effect = lower value 1.04 | locus YGR078C, strain PAC10, stronger effect = lower value 1.05 | locus YGR135W, strain pre9, stronger effect = lower value 1.02 | locus YGR252W, strain gcn5, stronger effect = lower value 1.08 | locus YHR013C, strain ard1, stronger effect = lower value 1.03 | locus YHR027C, strain rpn1, stronger effect = lower value 1.05 | locus YHR030C, strain SLT2, stronger effect = lower value 1.04 | locus YHR079C, strain IRE1 (second series), stronger effect = lower value 1 | locus YHR094C, strain hxt1, stronger effect = lower value 1 | locus YHR129C, strain ARP1, stronger effect = lower value 1.04 | locus YHR142W, strain chs7, stronger effect = lower value 1.04 | locus YHR200W, strain rpn10, stronger effect = lower value 1.03 | locus YIL066C, strain RNR3, stronger effect = lower value 1.03 | locus YIL073C, strain SPO22, stronger effect = lower value 1.06 | locus YIL125W, strain kgd1, stronger effect = lower value 1 | locus YIR030C, strain dcg1, stronger effect = lower value 1.03 | locus YJL092W, strain hpr5, stronger effect = lower value 1.04 | locus YJL095W, strain BCK1 (second series), stronger effect = lower value 1.03 | locus YJL095W, strain BCK1, stronger effect = lower value 1.05 | locus YJL115W, strain asf1, stronger effect = lower value 1.06 | locus YJL129C, strain trk1, stronger effect = lower value 1.04 | locus YJL134W, strain LCB3, stronger effect = lower value 1.02 | locus YJL154C, strain vps35, stronger effect = lower value 1.07 | locus YJL164C, strain tpk1, stronger effect = lower value 1.04 | locus YJL166W, strain qcr8, stronger effect = lower value 1.04 | locus YJL168C, strain set2, stronger effect = lower value 1 | locus YJL187C, strain SWE1 (second series), stronger effect = lower value 1.03 | locus YJL187C, strain SWE1, stronger effect = lower value 1.04
